Measured values: PubChem BioAssay (Tox21)
Records with an inconclusive call do not appear. The source made the active and inactive calls. Unless noted, calls come from the whole dose curve; as a rule, active = well fitted curve in the direction sought with a large enough effect in the repeat runs; inconclusive = weak or mixed curves; inactive = no such curve, though single readings can be large; an effect the other way counts as inactive or inconclusive.

Legend:
[1] = qHTS assay to identify small molecule antagonists of the estrogen related receptor (ERR) signaling pathway from Tox21 library - cell viability counter screen (AID 1224834); note: nearly all actives have a fitted effect of over 30% in size; note: potency is the fitted concentration of half-maximal effect
In short: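 CellTiter-Fluor fluorescence measured; ERR cells; 17.5 h compound incubation at 37 C; 30 min reagent step.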

[2] = biological target: Luciferin 4-monooxygenase (Photinus pyralis) (UniProt P08659); assay: qHTS assay to identify small molecule inhibitors of firefly luciferase (AID 1224835); note: nearly all actives have a fitted effect of over 25% in size; note: potency is the fitted concentration of half-maximal effect
Luciferin 4-monooxygenase (Photinus pyralis), sequence (P08659 whole entry, looked up): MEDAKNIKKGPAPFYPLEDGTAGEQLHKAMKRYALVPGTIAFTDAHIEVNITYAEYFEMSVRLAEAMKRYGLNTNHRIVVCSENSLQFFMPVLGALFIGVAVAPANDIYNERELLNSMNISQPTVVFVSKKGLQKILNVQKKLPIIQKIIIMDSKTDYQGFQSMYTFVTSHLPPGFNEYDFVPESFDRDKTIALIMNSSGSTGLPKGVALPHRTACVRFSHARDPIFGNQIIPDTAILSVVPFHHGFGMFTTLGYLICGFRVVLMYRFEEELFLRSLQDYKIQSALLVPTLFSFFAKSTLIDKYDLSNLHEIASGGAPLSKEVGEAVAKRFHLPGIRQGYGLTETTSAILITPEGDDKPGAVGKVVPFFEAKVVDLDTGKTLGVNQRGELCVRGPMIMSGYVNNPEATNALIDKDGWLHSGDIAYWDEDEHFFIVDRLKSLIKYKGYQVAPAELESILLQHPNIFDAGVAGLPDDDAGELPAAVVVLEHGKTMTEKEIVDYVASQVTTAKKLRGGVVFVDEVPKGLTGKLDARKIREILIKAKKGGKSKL
In short: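 Biochemical qHTS: compounds run as interplate titrations against purified firefly enzyme, with D-luciferin and ATP each at its KM concentration. Light output recorded by CCD imaging.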

[3] = qHTS assay to identify small molecule agonists of the constitutive androstane receptor (CAR) signaling pathway - cell viability counter screen (AID 1224836); note: nearly all actives have a fitted effect of over 45% in size; note: potency is the fitted concentration of half-maximal effect
In short: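 Cell viability multiplexed with the CAR agonist screen: CellTiter-Fluor fluorescence after 23 hr at 37 C. HepG2-CYP2B6-hCAR cells got compounds at 15 concentrations with PK11195 at 0.75 uM final.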

[4] = qHTS assay to identify small molecule antagonists of the constitutive androstane receptor (CAR) signaling pathway - cell viability counter screen (AID 1224837); note: nearly all actives have a fitted effect of over 45% in size; note: potency is the fitted concentration of half-maximal effect
In short: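 Using CellTiter-Fluor, viability is scored in HepG2 cells stably carrying hCAR and a 2.2kb CYP2B6 reporter after 23 hr compound exposure across 15 concentrations, with CITCO present at 50 nM.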

[5] = biological target: Nuclear receptor subfamily 1 group I member 3 (Homo sapiens) (UniProt Q14994); assay: qHTS assay to identify small molecule antagonists of the constitutive androstane receptor (CAR) signaling pathway (AID 1224838);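 note: HepG2 cells stably expressing hCAR with CYP2B6 luciferase reporter stimulated by CITCO; nearly all actives have a fitted effect of over 40% in size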; note: potency is the fitted concentration of half-maximal effect
Nuclear receptor subfamily 1 group I member 3 (Homo sapiens), sequence (Q14994 whole entry, looked up): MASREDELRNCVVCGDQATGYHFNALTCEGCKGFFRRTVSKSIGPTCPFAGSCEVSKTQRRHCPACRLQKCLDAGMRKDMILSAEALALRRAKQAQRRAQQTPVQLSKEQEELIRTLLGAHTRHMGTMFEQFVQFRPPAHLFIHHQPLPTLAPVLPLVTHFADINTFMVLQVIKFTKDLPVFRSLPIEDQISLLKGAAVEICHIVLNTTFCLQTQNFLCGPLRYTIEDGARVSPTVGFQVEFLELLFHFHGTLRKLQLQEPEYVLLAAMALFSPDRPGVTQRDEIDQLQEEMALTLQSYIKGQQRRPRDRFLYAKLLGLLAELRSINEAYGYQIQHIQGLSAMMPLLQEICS
In short: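 Reporter luminescence was quantified after 24 h exposure of hCAR/CYP2B6-2.2kb double-stable HepG2 cells to compounds at 15 concentrations in the presence of 50 nM CITCO final.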

[6] = biological target: Nuclear receptor subfamily 1 group I member 3 (Homo sapiens) (UniProt Q14994); assay: qHTS assay to identify small molecule agonists of the constitutive androstane receptor (CAR) signaling pathway (AID 1224839); note: nearly all actives have a fitted effect of over 15% in size; note: potency is the fitted concentration of half-maximal effect
In short: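 Luminescent ONE-Glo read-out after 24 hr, 37 C exposure of double-stable HepG2-CYP2B6-hCAR reporter cells to a 15-point compound series, in the presence of 0.75 uM PK11195 (final).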

[7] = qHTS assay to identify small molecule antagonists of the estrogen related receptor signaling pathway with the pleiotropic PPARgamma coactivator (PGC) from Tox21 10K library - cell viability counter screen (AID 1224840; active = well fitted cell-killing curve with a large enough effect in the repeat runs, not every such curve was filed as active; note: nearly all actives have a fitted effect of over 40% in size; note: potency is the fitted concentration of half-maximal effect)
In short: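 Here the PGC/ERR cells serve as a cytotoxicity control: they are exposed to compounds for 17.5 hours at 37 C, and live-cell signal is quantified using CellTiter-Fluor fluorescence.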

[8] = qHTS assay to identify small molecule antagonists of the estrogen related receptor signaling pathway with the pleiotropic PPARgamma coactivator (PGC) from Tox21 10K library (AID 1224841; call rule not given here; note: actives are mostly falling curves and most rising ones were filed inactive; nearly all actives have a fitted effect of over 50% in size; note: potency is the fitted concentration of half-maximal effect)
In short: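 Each well held 2,000 PGC/ERR cells, pre-incubated six hours (37 C, 5% CO2). Test substances in DMSO were added by pin tool and left for 18 h at 37 C before luciferase detection by One-Glo.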

[9] = qHTS assay to identify small molecule agonists of the estrogen related receptor signaling pathway with the pleiotropic PPARgamma coactivator (PGC) from Tox21 10K library (AID 1224842); note: nearly all actives have a fitted effect of over 15% in size
In short: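 PGC/ERR reporter cell line, 2,000 cells per well, incubated 6 h at 37 C before 23 nL compound in DMSO was added. After 18 h at 37 C, One-Glo luminescence read following 30 min at room temperature.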

[10] = biological target: Thyrotropin receptor (Homo sapiens) (UniProt P16473); assay: qHTS assay to identify small molecule agonists of the thyroid stimulating hormone receptor (TSHR) signaling pathway (AID 1224843; calls by dose curve; note: nearly all actives have a fitted effect of over 45% in size)
Thyrotropin receptor (Homo sapiens), sequence (P16473 whole entry, looked up): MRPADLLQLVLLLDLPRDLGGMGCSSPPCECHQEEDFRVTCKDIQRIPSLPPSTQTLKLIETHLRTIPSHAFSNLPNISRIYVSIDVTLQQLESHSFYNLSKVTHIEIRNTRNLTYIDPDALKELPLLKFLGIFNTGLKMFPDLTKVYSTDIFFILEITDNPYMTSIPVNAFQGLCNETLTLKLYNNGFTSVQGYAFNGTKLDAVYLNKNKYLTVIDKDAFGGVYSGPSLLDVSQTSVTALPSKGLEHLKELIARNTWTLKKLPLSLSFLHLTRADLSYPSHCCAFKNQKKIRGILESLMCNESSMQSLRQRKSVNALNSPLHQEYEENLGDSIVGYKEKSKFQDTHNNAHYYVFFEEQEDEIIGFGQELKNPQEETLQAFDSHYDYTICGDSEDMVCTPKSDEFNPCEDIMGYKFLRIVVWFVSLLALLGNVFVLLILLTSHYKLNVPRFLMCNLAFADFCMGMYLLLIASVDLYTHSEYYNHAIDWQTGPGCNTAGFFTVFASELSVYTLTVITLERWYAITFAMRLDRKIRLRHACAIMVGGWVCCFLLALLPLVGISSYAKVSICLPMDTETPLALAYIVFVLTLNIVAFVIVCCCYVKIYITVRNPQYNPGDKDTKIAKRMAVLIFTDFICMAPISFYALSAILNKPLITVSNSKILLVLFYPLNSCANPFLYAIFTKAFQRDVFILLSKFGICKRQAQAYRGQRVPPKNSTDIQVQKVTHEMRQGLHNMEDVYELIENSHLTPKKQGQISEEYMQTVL
In short: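 TSHR-HEK293 cells in agonist mode, 30 min room-temperature step, then cAMP measured by competitive HTRF (cAMP-d2 with anti-cAMP cryptate) after 1 h at room temperature. Tested at 15 concentrations in triplicate.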

Measured: Potency

O=C(O)C(c1ccc(Cl)cc1)c1ccc(Cl)cc1
inactive: all assays above

CC(C)CC=O
not listed: [8] | [9]
inactive: all other assays above

CC(C(=O)O)c1ccc(C(=O)c2ccccc2)s1 (stereo unspecified)
inactive: [1] | [3] | [4] | [5] | [7]
active: [2] 15.5 µM | [6] 16.8 µM

OCC1CC2CC1C1CCC(CO)C21 (stereo unspecified)
inactive: all assays above

COC(=O)C(C)=O
inactive: all assays above

C=CC(=O)OCCOC(=O)CCC(=O)O
not listed: [9]
inactive: all other assays above

NC(N)=NN=C(/C=C/c1ccc([N+](=O)[O-])o1)/C=C/c1ccc([N+](=O)[O-])o1
active: [1] 2.98 µM | [2] 27.5 µM | [3] 3.35 µM | [4] 2.37 µM | [5] 2.98 µM | [7] 2.98 µM | [8] 6.68 µM
inactive: [6] | [10]

CC(=O)/C(C)=C/C1C(C)=CCCC1(C)C (stereo unspecified)
inactive: all assays above

Cc1cccc(OCCOc2cccc(C)c2)c1
active: [6] 29 µM
not listed: [9] | [10]
inactive: all other assays above

CCCCCCOC(=O)CCC
not listed: [8] | [9]
inactive: all other assays above

NC(=S)N/N=C/c1cccnc1
not listed: [9] | [10]
inactive: all other assays above

N[C@H]1C(O)O[C@H](CO)[C@H](O)[C@@H]1O (stereo partly specified)
inactive: all assays above

CCOC(=O)CC(=O)c1cc(F)c(Cl)nc1Cl
active: [2] 40.9 µM
not listed: [8] | [9] | [10]
inactive: all other assays above

Cc1ccc(C(C)c2ccc(C)c(C)c2)cc1C
not listed: [8] | [9] | [10]
inactive: all other assays above

CCCCOC(=O)c1ccccc1C(=O)OCC(CC)CCCC (stereo unspecified)
not listed: [8] | [9]
inactive: all other assays above

CCCCCC/C=C/C=O
not listed: [9] | [10]
inactive: all other assays above

COc1ccc(OC)c(OC)c1
not listed: [8] | [9]
inactive: all other assays above

O=C(NS(=O)(=O)/C=C/c1cccs1)c1ccc(F)cc1Br
not listed: [8] | [9] | [10]
inactive: all other assays above

CC(O)C1CCCCC1 (stereo unspecified)
not listed: [9]
inactive: all other assays above

C=C(C)C(=O)OCCN(C)C
inactive: [1] | [2] | [3] | [4] | [5] | [6]

CC(=O)OCCc1ccccc1
not listed: [8] | [9]
inactive: all other assays above

CCOc1cc(OCC)c(C(=O)CCC(=O)O)cc1OCC
not listed: [8] | [9] | [10]
inactive: all other assays above

N#Cc1c(F)cccc1F
not listed: [8] | [9]
inactive: all other assays above

CN1CCC(=C2c3ccccc3C=Cc3ccccc32)CC1
inactive: all assays above

COCCO
not listed: [8] | [9] | [10]
inactive: all other assays above

CCN(CC)CCOC(=O)C1(c2ccccc2)CCCC1
inactive: all assays above

CC(C)(Oc1ccc(Cl)cc1)C(=O)OCCCOC(=O)C(C)(C)Oc1ccc(Cl)cc1
inactive: [1] | [2] | [3] | [4]
